Molecules are shown by their SMILES. Values joined by “and” are separate entries in the source; they are usually repeats but may differ in a detail not shown here. Equal entries are not always repeated. Results filed as inconclusive are left out. A call without a number means that no potency is given here. More than one record can exist for a structure, and the calls need not agree. Active and inactive are the calls of the source. Calls follow the shape of the dose curve; as a rule, active = well fitted cell-killing curve with a large enough effect in the repeat runs; inconclusive = weak or mixed curves, or effect the other way; inactive = no such curve, though single readings can be large or run the other way. Starred links: 1 amine or outer side, 2 acyl side, 3 side chain; linkers in the order of their positions; H or OH if unused. Positions of bridges follow the written chain, without caps; N, C: chain ends. Non-standard residues stand in square brackets, D forms with d. Residues, ends and D or L forms follow the SMILES beside them. Chains are numbered I, II in the order given. Actinocin(9to1) = Cc1c2oc3c(C)ccc(C(=O)[*:1])c3nc-2c(C(=O)[*:2])c(N)c1=O; NMeV = CN[C@H](C(=O)O)C(C)C; Sar = CNCC(=O)O
Potency is read from the fitted curve at half-maximal effect.

This test in a line: qHTS assay to identify small molecule antagonists of the thyroid receptor (TR) signaling pathway - cell viability counter screen (AID 743064). Also: nearly all actives have a fitted effect of over 50% in size. Conditions: GH3.TRE-Luc viability, CellTiter-Fluor, 24 h; series mostly up to 70.3 µM. An excerpt:
National Center for Advancing Translational Sciences [NCATS]
NIH Chemical Genomics Center [NCGC]
U.S. Environmental Protection Agency [EPA]
National Institutes of Environmental Health Sciences [NIEHS]
National Toxicology Program [NTP]
U.S. Food and Drug Administration [FDA]
Thyroid receptor (TR), a nuclear hormone receptor, plays an important role in development, proliferation, differentiation, metabolism, brain function, and cardiovascular system. […] To profile the Tox21 10K compound library in TR signaling, a cell-based GH3-TRE-Luc assay (GH3.TRE-Luc cell line, developed by the laboratory of Dr. Albertinka J. Murk, Wageningen University) was used to measure the inhibition of TR. GH3 (rat pituitary tumor) cells stably expressing a TR activity sensor consisting of two TR response elements and a luciferase reporter gene. The cytotoxicity of the Tox21 compound library against the GH3.TRE-Luc cell line was tested in parallel by measuring the cell viability using CellTiter-Fluor assay (Promega, Madison, WI) in the same wells.
Tox21 Assay Protocol Summary:
GH3.TRE-Luc cells were dispensed at 1500 cells/4 uL/well into 1536-well white solid bottom plates using a Multidrop Combi dispenser (Thermo Fisher Scientific Inc., Waltham, MA). After the assay plates were incubated at 37 C for 4 hours, 23 nL of library compound or DMSO controls was transferred to the assay plates by a pintool station (Kalypsys, San Diego, CA), followed by addition of 1 ul of T3 (1 nM, final concentration in the wells) to stimulate TR transactivation. The assay plates were incubated at 37 C for 23.5 h, and then 1 uL of CellTiter-Fluor reagent (Promega, Madision, WI) of measuring cytotoxicity was added to each well using a Bioraptr Flying Reagent Dispenser (FRD) workstation (Beckman Coulter, Indianapolis, IN, USA). The plates were incubated at 37C and 5% CO2 for additional 30 min, and fluorescence intensity was measured by a ViewLux plate reader (PerkinElmer, Shelton, CT).
(qHTS replaces the single test concentration by a dilution series.)
In the case of `Cc1cc(OCCOCC[N+](C)(C)Cc2ccccc2)ccc1C(C)(C)CC(C)(C)C`, the Potency was 10.6 µM (active) and 12.1 µM (active).
Take `O=C(Cl)c1cccc(C(=O)Cl)c1`: the Potency entry was “inactive”.
For `CC(=O)OCCOCCOCCOC(C)=O`, the Potency result is “inactive”.
Take `CC(C)C(=O)c1c(C(C)C)nn2ccccc12`: the Potency entry is “inactive”.
In the case of `Nc1ccc(O)cc1` it was 8.41 µM (active) and 17.2 µM (active) and 14.2 µM (active); in that of `CC(C)(C)c1ccc(O)c(C(C)(C)C)c1`, 27.2 µM (active) and 30.6 µM (active); in that of `NNCCc1ccccc1`, “inactive and 27.4 µM (active)”.
In the case of `CCOC(=O)C(C)C(C)=O` (stereo not given) it was “inactive”.
With `CCC(=O)/C=C/C1C(C)=CCCC1(C)C` (stereo not given), the Potency entry was “inactive”.
Turning to `O=C(O)c1cn(-c2ccc(F)cc2)c2cc(N3CCNCC3)c(F)cc2c1=O`, the Potency entry is “inactive”.
In the case of `CC(C)(C)NC(=O)[C@@H]1CN(Cc2cccnc2)CCN1C[C@@H](O)C[C@@H](Cc1ccccc1)C(=O)N[C@H]1c2ccccc2C[C@H]1O`, the Potency entry is “inactive”.
`CC(=O)OCC1=C(C(=O)O)N2C(=O)[C@@H](NC(=O)Cc3cccs3)[C@H]2SC1`: the Potency entry is “inactive”.
For `Cc1cccc(O)c1C` the value was “inactive”.
In the case of `CCC(CO)(CO)COCC(CC)(CO)CO` it was “inactive”.
For `Cc1c2oc3c(C)ccc(C(=O)N[C@@H]4C(=O)N[C@H](C(C)C)C(=O)N5CCC[C@H]5C(=O)N(C)CC(=O)N(C)[C@@H](C(C)C)C(=O)O[C@@H]4C)c3nc-2c(C(=O)N[C@@H]2C(=O)N[C@H](C(C)C)C(=O)N3CCC[C@H]3C(=O)N(C)CC(=O)N(C)[C@@H](C(C)C)C(=O)O[C@@H]2C)c(N)c1=O` (I: T[dV]P[Sar][NMeV] / II: T[dV]P[Sar][NMeV]; ester I:1-I:C, II:1-II:C; linker I:N-II:N via Actinocin(9to1)) the value was 6 nM (active) and 0.9 nM (active); for `NCCO`, “inactive”.
As for `CC(C)(O)CCC(C)(C)O`, the Potency entry was “inactive”.
With `CC[C@H]1CN2CCc3cc(OC)c(OC)cc3[C@@H]2C[C@@H]1C[C@H]1NCCc2cc(OC)c(OC)cc21`, the Potency is 84.1 nM (active) and 97.2 nM (active).
In the case of `COc1ccc(Cc2cnc(N)nc2N)cc1OC` it was “inactive”; in that of `CCCCCCCCCCCC[N+](C)(C)C`, 17.2 µM (active) and 13.7 µM (active) and 15.4 µM (active).
For `CC(=O)Nc1ccc(C(=O)CCl)cc1` the value was “inactive and 8.63 µM (active)”; for `CC(C)(c1ccccc1)c1ccc(Nc2ccc(C(C)(C)c3ccccc3)cc2)cc1`, “inactive”; for `CC1COC(=O)O1` (stereo not given), “inactive”.
Turning to `CC[C@]1(O)C[C@@H]2CN(CCc3c([nH]c4ccccc34)[C@@](C(=O)OC)(c3cc4c(cc3OC)N(C)[C@H]3[C@@](O)(C(=O)OC)[C@H](OC(C)=O)[C@]5(CC)C=CCN6CC[C@]43[C@@H]65)C2)C1`, the Potency is 188 nM (active) and 266 nM (active).
Turning to `CN1C(=O)c2ccc([N+](=O)[O-])cc2C1=O`, the Potency result was “inactive”.
Consider `COc1ccc(COC(C)=O)cc1`, for which the Potency result was “inactive”.
For `CCCCOCCOC(=O)c1ccccc1C(=O)OCCOCCCC` the value was “inactive”; for `COc1cc(C(=S)N2CCOCC2)ccc1O`, “inactive”.
For `OCCN1CCNCC1` the value was “inactive”.
For `c1ccc2n[nH]nc2c1` the value was “inactive”.
Consider `C=C(C)C(=O)O`, for which the Potency result is “inactive”.
For `C=C(C)C1CC=C(C)C(OC(C)=O)C1` (stereo not given), the Potency result is “inactive”.
In the case of `CCCCN(CCO)CCCC` it was “inactive”; in that of `O=C(O)c1cccc(C(=O)O)c1`, “inactive”; in that of `Oc1c(Cl)cc(Cl)c(Cl)c1Cc1c(O)c(Cl)cc(Cl)c1Cl`, 26.6 µM (active) and 9.66 µM (active) and 24.3 µM (active).
In the case of `O=C(O[C@@H]1Cc2c(O)cc(O)cc2O[C@@H]1c1cc(O)c(O)c(O)c1)c1cc(O)c(O)c(O)c1` it was 48.7 µM (active) and 52.5 µM (active); in that of `O=C1CC2(CCCC2)CC(=O)N1CCCCN1CCN(c2ncccn2)CC1`, “inactive”.
`Nc1cc(S(=O)(=O)O)cc2cc(S(=O)(=O)O)cc(O)c12`: the Potency entry was “inactive”.
In the case of `O=C(OCc1ccccc1)c1ccc(O)cc1` it was “inactive”; in that of `CCN(CC)CCOc1ccc(/C(=C(\Cl)c2ccccc2)c2ccccc2)cc1`, 7.5 µM (active) and 7.86 µM (active).

The values are drawn from PubChem BioAssay (Tox21).
